# Records with an inconclusive call do not appear. Calls of active or inactive are those of the source. Calls follow the shape of the full dose curve.
# Molecular target: Tyrosine-protein kinase ABL1 (Homo sapiens) (UniProt P00519)
# Experiment: ABL1 kinase (ABL1-N-HiBiT) SDR gain of signal screen
# Conditions: Purified ABL1-N-HiBiT enzyme, Nano-Glo HiBiT luminescence, 30 min compound incubation; series mostly up to 32.9 µM; activity change, gain of signal: at the top concentration
# Source text: National Center for Advancing Translational Sciences (NCATS),
# National Institute of Health (NIH), Maryland
# Discovery and optimization of novel protein-binding ligands underlies many of the methods and applications of biology, drug discovery, clinical diagnostics, and environmental toxicology. Assays for detecting the interaction of, for example, a molecule with a macromolecular target also referred to here as the target of interest (TOI) is dependent on a compatible output technology. Depending on the nature and knowledge surrounding the TOI, whether a receptor, enzyme, regulatory subunit or scaffold, or a sequence-defined nucleic acid folded into a complex tertiary structure, assay strategies can vary widely.
# Here we exploit ligand-biased changes in the structural dynamics of the target protein to control reporter alpha complementation allowing a non-competitive, non-functional, non-separation measure of ligand-target interaction.
# Secondly, we show the specificity and sensitivity of the SDR for the Abelson tyrosine kinase (ABL1) compared to the serine/threonine protein kinase A, using an enriched chemical library of 128 compounds selected, in part, for activity annotated with ABL1 kinase activity using the Pharos database (3).
# (1) A. S. Dixon et al., NanoLuc Complementation Reporter Optimized for Accurate Measurement of Protein Interactions in Cells. ACS Chem Biol 11, 400-408 (2016).
# Chemistry & Biology, 19, 1060 - 1072 (2012).
# (3) K. J. Kelleher et al., Pharos 2023: an integrated resource for the understudied human proteome. Nucleic Acids Res 51, D1405-D1416 (2023).
# PROTOCOL TABLE (as described by Inglese J, Shamu CE and Guy RK. 2007)
# SEQUENCE No. (e.g., 1, 2, 3, etc.); […] (e.g., C. elegans, Compounds, Incubation, Read, etc.); VALUE and DESCRIPTION.
# 1. Reagent. Dispense 4 uL ABL1-N-HiBiT enzyme per well at a final enzyme concentration of 10 nM in buffer without ATP (SDR assay) into columns 2-48 of four replicate Greiner 1536-well white, solid bottom high base, medium plates per assay. Dispense respective buffer without enzyme at 4 uL/well in column 1 of assay plates using BioRaptr 2.
# 2. Compounds. Library compounds added at 23 nL/well by pin transfer. DMSO neutral control and imatinib positive control added at 25 nL/well, transfer by Mosquito dispenser.
# 3. Incubation. Incubate enzyme and compounds at room temperature for 30 min, protected from light.
# 4. Reagent. (SDR assay) Add 3 uL/well of Nano-Glo HiBiT reagent (Promega) to assay plates with or without ATP.
# 5. Incubation. (SDR assay) Incubate enzyme solution and HiBiT reagent at room temperature for 10 min, protect from light.
# 6. Detector. (SDR assay) Luminescence measured using CCD-based camera (ViewLux) with settings as follows: Exposure, 1 sec; Gain, High; Speed, Slow; Binning, 2X.
# Inglese J, Shamu CE and Guy RK, Reporting data from high throughput screening of small molecule libraries, Nature Chemical Biology, 2007, 3(8): 438-441. doi.org/10.1038/nchembio0807-438.
# Tyrosine-protein kinase ABL1 (Homo sapiens), sequence (P00519 whole entry, looked up): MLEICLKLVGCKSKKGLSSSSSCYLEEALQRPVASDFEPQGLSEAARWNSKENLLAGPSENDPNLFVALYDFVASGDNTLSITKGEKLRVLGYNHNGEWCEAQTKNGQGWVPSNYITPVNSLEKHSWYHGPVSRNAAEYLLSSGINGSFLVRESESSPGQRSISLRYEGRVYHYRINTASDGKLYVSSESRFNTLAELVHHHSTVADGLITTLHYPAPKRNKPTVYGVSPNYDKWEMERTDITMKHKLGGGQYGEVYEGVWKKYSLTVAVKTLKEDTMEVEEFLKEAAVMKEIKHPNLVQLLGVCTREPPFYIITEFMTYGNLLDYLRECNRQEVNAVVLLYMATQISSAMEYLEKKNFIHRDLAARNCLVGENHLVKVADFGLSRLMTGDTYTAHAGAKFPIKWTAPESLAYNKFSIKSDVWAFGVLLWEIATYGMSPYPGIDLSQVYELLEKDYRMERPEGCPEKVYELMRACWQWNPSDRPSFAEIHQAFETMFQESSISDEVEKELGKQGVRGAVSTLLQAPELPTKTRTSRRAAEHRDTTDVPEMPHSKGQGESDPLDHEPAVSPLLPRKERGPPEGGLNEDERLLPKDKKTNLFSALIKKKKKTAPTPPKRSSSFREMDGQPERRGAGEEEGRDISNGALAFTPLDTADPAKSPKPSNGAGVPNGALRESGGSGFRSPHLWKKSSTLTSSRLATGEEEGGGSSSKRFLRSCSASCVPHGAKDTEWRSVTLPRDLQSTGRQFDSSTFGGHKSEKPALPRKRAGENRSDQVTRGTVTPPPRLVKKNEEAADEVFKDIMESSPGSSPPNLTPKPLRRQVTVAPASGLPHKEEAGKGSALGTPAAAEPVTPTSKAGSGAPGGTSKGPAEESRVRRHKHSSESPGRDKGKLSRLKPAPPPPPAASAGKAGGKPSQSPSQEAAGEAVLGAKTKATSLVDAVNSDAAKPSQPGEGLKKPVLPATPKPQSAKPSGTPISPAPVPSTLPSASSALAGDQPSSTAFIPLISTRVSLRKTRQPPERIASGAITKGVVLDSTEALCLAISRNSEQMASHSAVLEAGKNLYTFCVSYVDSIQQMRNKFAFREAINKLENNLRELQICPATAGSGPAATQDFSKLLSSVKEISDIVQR
Structure (SMILES),"activity change, gain of signal",Potency
N#Cc1ccc2ncnc(NCCc3ccccc3)c2c1,5.52% (inactive),
Nc1ncccc1-c1nc2ccc(-c3ccccc3)nc2n1-c1ccc(C2(N)CCC2)cc1,1.51% (inactive),
COc1ccccc1-c1c[nH]c2ncc(-c3cncc(C(=O)N(C)C)c3)cc12,,3.04 nM (active)
Cc1ccc(C(=O)Nc2ccc(CN3CCN(C)CC3)c(C(F)(F)F)c2)cc1C#Cc1cnc2[nH]ncc2c1,,4.14 nM (active)
COc1cc(N2CCOCC2)ccc1Nc1ncc(Cl)c(Nc2ccccc2NS(C)(=O)=O)n1,,5400 nM (active)
Oc1ccc(-c2ccc(-c3cc(Nc4cccc(CNC5CC5)c4)n[nH]3)cc2)c(O)c1,,9600 nM (active)
N#Cc1cccc(-c2c[nH]c3ncnc(N4CCOCC4)c23)c1,,10200 nM (active)
Cc1nc2ccc(-n3ncc(C(=O)c4cc5ccccc5[nH]4)c3N)cc2[nH]1,,3930 nM (active)
CCCCNc1ncc2c(-c3ccc(S(=O)(=O)N4CCOCC4)cc3)nn(C3CCC(O)CC3)c2n1 (stereo not given),,1520 nM (active)
CC[C@@](C)(Nc1ccnc(-c2c[nH]c3ncccc23)n1)C(=O)NCC(F)(F)F,,1440 nM (active)
O=C(NCCO)c1cccc(-c2cc(Nc3ccc(OC(F)(F)F)cc3)ncn2)c1,16.7% (inactive),
Cc1ccccc1-n1c([C@H](C)Nc2nc(N)nc3nc[nH]c23)nc2cccc(C)c2c1=O,-2.2% (inactive),
c1cc(-c2cc(C3CCNCC3)[nH]n2)ccn1,-33.3% [at 16.4 µM] (inactive),
S=C(NCc1ccc2c(c1)OCO2)N1CCN(c2ncnc3c2oc2ccccc23)CC1,10.6% (inactive),
Cc1cc(F)ccc1-c1nc(NCCN=C(N)NC#N)nc2c1ccc(=O)n2-c1c(F)cccc1F,4.17% (inactive),
COc1cc(NC(=O)c2cccc(-n3cc(NC(=O)Nc4cccc(C)c4)cn3)c2)cc(OC)c1OC,9.84% (inactive),
CCNC(=O)Nc1ccc(-c2nc3c(c(N4CCOC[C@@H]4C)n2)CCN(c2ncccn2)C3)cc1,11.4% (inactive),
Nc1nc(Nc2ccc(S(N)(=O)=O)cc2)n(C(=S)Nc2c(F)cccc2F)n1,,248 nM (active)
CCN1/C(=C\C(C)=O)Sc2ccc(OC)cc21,6.67% (inactive),
C#Cc1cccc(Nc2ncnc3cc4c(cc23)OCCOCCOCCO4)c1,,5880 nM (active)

Structure (SMILES),"activity change, gain of signal",Potency
C=CC(=O)Nc1cccc(Oc2nc(Nc3ccc(N4CCN(C)CC4)cc3OC)ncc2Cl)c1,10.9% (inactive),
Cc1cc(Nc2ncc3cc(-c4c(Cl)cccc4Cl)c(=O)n(C)c3n2)ccc1F,,4.94 nM (active)
O=c1c(O)c(-c2ccc(O)c(O)c2)oc2cc(O)cc(O)c12,,8310 nM (active)
Cc1ccc(-n2nc(C(C)(C)C)cc2NC(=O)NCc2cc(F)ccc2Oc2ccc3c(cnn3CCO)c2)cc1,,67.9 nM (active)
Cc1cc(Nc2ncc3c(n2)N(C)C(=O)N(c2cc(NC(=O)c4cccc(C(F)(F)F)c4)ccc2C)C3)n(C)n1,,31.2 nM (active)
CN1CCN(c2ccc(Nc3ncc4cc(C#N)c(=O)n(C5CCCC5)c4n3)cc2)CC1,,29.5 nM (active)
Cn1sc(=O)n(Cc2ccccc2)c1=O,-4.94% (inactive),
CCN1CCN(Cc2ccc(NC(=O)c3ccc(C)c(NC(=O)c4cncc(-c5cccs5)c4)c3)cc2C(F)(F)F)CC1,,5.22 nM (active)
COc1ccc(CNC(=O)Nc2ncc([N+](=O)[O-])s2)cc1,-14.6% (inactive),
O=C(Nc1cc(C(F)(F)F)ccc1N1CCCCC1)c1ccncc1,-5.06% (inactive),
O=C(NC1CCNCC1)c1[nH]ncc1NC(=O)c1c(Cl)cccc1Cl,11.1% (inactive),
CO[C@H]1/C=C/O[C@@]2(C)Oc3c(C)c(O)c4c(O)c(c(/C=N\N5CCN(C6CCCC6)CC5)c(O)c4c3C2=O)NC(=O)/C(C)=C\C=C\[C@H](C)[C@H](O)[C@@H](C)[C@@H](O)[C@@H](C)[C@H](OC(C)=O)[C@@H]1C,-35.9% (inactive),
CNS(=O)(=O)c1ccc2c(c1)/C(=C/c1[nH]c3c(c1CCCN1CCN(C)CC1)CCCC3)C(=O)N2,,932 nM (active)
Cc1cccc(/C=N/Nc2cc(N3CCOCC3)nc(OCCc3ccccn3)n2)c1,5.57% [at 26.3 µM] (inactive),
Cc1ccc(NC(=O)N2CCN(c3nc(N)nc4sc(-c5cccnc5)nc34)CC2)cc1,21.7% (inactive),
Nc1nc(NCCNc2ncc(-n3ccnc3)c(-c3ccc(Cl)cc3Cl)n2)ccc1[N+](=O)[O-],-22.7% (inactive),
CC1(C)OCCn2c1nc1c(N3CCOCC3)nc(-c3cnc(N)nc3)nc12,,6230 nM (active)
CC(C)(NS(=O)(=O)c1ccc2c(Cl)cnc(N=C(N)N)c2c1)C(=O)O,-29.5% (inactive),
FC(F)(F)c1ccc(/C=C/c2nc(COc3ccc(CCCCn4ccnn4)cc3)co2)cc1,-2.47% (inactive),
COc1cc2nccc(Oc3ccc(NC(=O)Nc4ccc(F)cc4F)c(F)c3)c2cc1OC,,641 nM (active)

# — PubChem BioAssay AID1963315 (National Center for Advancing Translational Sciences (NCATS), 2024)
